Assay results published in PubChem BioAssay (Tox21).
Values joined by “and” are separate entries in the source; they are usually repeats but may differ in a detail not shown here. Equal values may be shown once. Inconclusive results are not listed. Some compounds were tested as several samples or in several runs, with calls that do not always agree. Active and inactive are the calls of the source. Unless noted, the call rests on the fitted dose curve; in most records, active means well fitted curve in the direction sought with a large enough effect in the repeat runs; inconclusive means weak or mixed curves; inactive means no such curve, though single readings can be large; an effect the other way counts as inactive or inconclusive.

Experiments:
[1] = qHTS assay to identify small molecule antagonists of the retinoid acid receptor (RAR) signaling pathway - cell viability counter screen (AID 1159551); further: nearly all actives have a fitted effect of over 35% in size
Summary of the method: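 Viability of C3RL4 cells is quantified from ATP by luminescence after 6 h treatment at 37 C with compounds and 1 uM retinol.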

[2] = qHTS assay to identify small molecule antagonists of the estrogen related receptor (ERR) signaling pathway from Tox21 library - cell viability counter screen (AID 1224834); further: nearly all actives have a fitted effect of over 30% in size; further: potency means the concentration at half of the fitted maximal effect
Summary of the method: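 In this quantitative HTS format, ERR cells receive compounds in DMSO and are incubated for 17.5 h at 37 C. Live-cell protease activity is then detected with CellTiter-Fluor.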

[3] = qHTS assay to identify small molecule agonists of the constitutive androstane receptor (CAR) signaling pathway - cell viability counter screen (AID 1224836); further: nearly all actives have a fitted effect of over 45% in size; further: potency means the concentration at half of the fitted maximal effect
Summary of the method: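 Cell viability multiplexed with the CAR agonist screen: CellTiter-Fluor fluorescence after 23 hr at 37 C. HepG2-CYP2B6-hCAR cells got compounds at 15 concentrations with PK11195 at 0.75 uM final.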

[4] = qHTS assay to identify small molecule antagonists of the constitutive androstane receptor (CAR) signaling pathway - cell viability counter screen (AID 1224837); further: nearly all actives have a fitted effect of over 45% in size; further: potency means the concentration at half of the fitted maximal effect
Summary of the method: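 In quantitative HTS format, compounds at 15 concentrations were applied to HepG2 cells double-transfected with hCAR and CYP2B6-2.2kb under 50 nM CITCO stimulation; live-cell protease activity was read after 23 hr via CellTiter-Fluor.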

[5] = qHTS assay to identify small molecule antagonists of the estrogen related receptor signaling pathway with the pleiotropic PPARgamma coactivator (PGC) from Tox21 10K library - cell viability counter screen (AID 1224840; active means well fitted cell-killing curve with a large enough effect in the repeat runs, not every such curve was filed as active; further: nearly all actives have a fitted effect of over 40% in size; further: potency means the concentration at half of the fitted maximal effect)
Summary of the method: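 Viability counter screen, PGC/ERR cells: 17.5 h compound exposure at 37 C, CellTiter-Fluor fluorescence endpoint.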

[6] = qHTS assay to identify small molecule agonists of the hypoxia (HIF-1) signaling pathway - cell viability counter screen (AID 1224844; calls by dose curve; further: nearly all actives have a fitted effect of over 50% in size; further: potency means the concentration at half of the fitted maximal effect)
Summary of the method: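 Same wells as the HIF-1 reporter screen; ME-180 cells carrying HRE-bla, 17 hr treatment at 37C; CellTiter-Glo luminescence read after 30 min at room temperature.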

[7] = target: Luciferin 4-monooxygenase (Photinus pyralis) (UniProt P08659); experiment: qHTS assay to identify small molecule inhibitors of firefly luciferase (AID 1224835); further: nearly all actives have a fitted effect of over 25% in size; further: potency means the concentration at half of the fitted maximal effect
Sequence of Luciferin 4-monooxygenase (Photinus pyralis) (P08659 whole entry, looked up): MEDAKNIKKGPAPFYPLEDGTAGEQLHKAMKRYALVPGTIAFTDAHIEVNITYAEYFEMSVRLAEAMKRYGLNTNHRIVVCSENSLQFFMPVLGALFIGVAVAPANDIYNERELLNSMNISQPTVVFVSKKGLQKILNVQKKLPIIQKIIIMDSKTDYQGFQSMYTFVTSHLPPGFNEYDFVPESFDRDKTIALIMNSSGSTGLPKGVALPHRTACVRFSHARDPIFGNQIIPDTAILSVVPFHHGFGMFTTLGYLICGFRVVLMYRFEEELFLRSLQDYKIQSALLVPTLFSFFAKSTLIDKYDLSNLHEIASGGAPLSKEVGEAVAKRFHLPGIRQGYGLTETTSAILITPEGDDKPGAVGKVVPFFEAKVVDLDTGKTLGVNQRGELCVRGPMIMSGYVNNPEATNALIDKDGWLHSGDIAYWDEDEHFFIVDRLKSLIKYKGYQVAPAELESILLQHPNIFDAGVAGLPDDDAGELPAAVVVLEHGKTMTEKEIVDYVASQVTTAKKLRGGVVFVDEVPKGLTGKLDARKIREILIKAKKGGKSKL
Summary of the method: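 Quantitative HTS format; KM concentrations of both substrates. Purified P. pyralis FLuc activity quantified from luminescence images.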

[8] = target: Nuclear receptor subfamily 1 group I member 3 (Homo sapiens) (UniProt Q14994); experiment: qHTS assay to identify small molecule antagonists of the constitutive androstane receptor (CAR) signaling pathway (AID 1224838); further: nearly all actives have a fitted effect of over 40% in size; further: potency means the concentration at half of the fitted maximal effect
Sequence of Nuclear receptor subfamily 1 group I member 3 (Homo sapiens) (Q14994 whole entry, looked up): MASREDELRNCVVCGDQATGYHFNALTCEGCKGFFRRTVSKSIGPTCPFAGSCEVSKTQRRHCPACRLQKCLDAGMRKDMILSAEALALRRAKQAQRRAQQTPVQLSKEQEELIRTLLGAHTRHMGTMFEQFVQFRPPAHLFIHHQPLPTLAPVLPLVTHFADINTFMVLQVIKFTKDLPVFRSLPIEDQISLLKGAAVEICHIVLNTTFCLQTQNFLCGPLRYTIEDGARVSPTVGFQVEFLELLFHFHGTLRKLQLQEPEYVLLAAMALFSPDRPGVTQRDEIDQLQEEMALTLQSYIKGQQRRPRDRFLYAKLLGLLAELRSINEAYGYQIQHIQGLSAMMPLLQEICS
Summary of the method: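 CITCO-stimulated (50 nM final) HepG2 cells stably transfected with hCAR and CYP2B6-2.2kb luciferase were exposed to compounds at 15 concentrations for 24 h at 37 C/5% CO2. A luciferase reagent was added and luminescence recorded after 30 min.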

[9] = target: Nuclear receptor subfamily 1 group I member 3 (Homo sapiens) (UniProt Q14994); experiment: qHTS assay to identify small molecule agonists of the constitutive androstane receptor (CAR) signaling pathway (AID 1224839); further: nearly all actives have a fitted effect of over 15% in size; further: potency means the concentration at half of the fitted maximal effect
Summary of the method: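 Luminescent ONE-Glo read-out after 24 hr, 37 C exposure of double-stable HepG2-CYP2B6-hCAR reporter cells to a 15-point compound series, in the presence of 0.75 uM PK11195 (final).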

[10] = target: Thyrotropin receptor (Homo sapiens) (UniProt P16473); experiment: qHTS assay to identify small molecule agonists of the thyroid stimulating hormone receptor (TSHR) signaling pathway (AID 1224843; calls by dose curve; further: nearly all actives have a fitted effect of over 45% in size; further: potency means the concentration at half of the fitted maximal effect)
Sequence of Thyrotropin receptor (Homo sapiens) (P16473 whole entry, looked up): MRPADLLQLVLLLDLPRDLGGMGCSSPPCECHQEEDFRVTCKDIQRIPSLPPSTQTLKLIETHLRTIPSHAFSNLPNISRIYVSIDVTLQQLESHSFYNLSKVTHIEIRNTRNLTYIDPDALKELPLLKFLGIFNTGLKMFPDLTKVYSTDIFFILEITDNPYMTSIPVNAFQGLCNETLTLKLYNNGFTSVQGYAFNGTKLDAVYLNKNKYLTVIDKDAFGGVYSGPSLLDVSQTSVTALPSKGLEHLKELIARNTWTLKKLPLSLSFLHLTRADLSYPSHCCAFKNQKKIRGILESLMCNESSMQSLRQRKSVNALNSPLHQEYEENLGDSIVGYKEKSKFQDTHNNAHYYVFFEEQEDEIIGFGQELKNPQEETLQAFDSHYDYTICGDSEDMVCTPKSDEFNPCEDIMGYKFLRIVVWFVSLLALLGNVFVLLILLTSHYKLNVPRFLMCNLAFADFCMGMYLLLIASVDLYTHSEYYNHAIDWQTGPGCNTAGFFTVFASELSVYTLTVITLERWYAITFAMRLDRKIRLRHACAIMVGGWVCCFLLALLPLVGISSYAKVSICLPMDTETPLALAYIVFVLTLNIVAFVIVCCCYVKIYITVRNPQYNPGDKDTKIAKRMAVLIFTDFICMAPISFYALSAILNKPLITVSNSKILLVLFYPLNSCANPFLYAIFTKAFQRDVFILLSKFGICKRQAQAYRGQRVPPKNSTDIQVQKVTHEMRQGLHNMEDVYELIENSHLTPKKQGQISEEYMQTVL
Summary of the method: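 Compounds are titrated over 15 concentrations, in triplicate, onto TSHR-HEK293 cells seeded at 800/well. Plates sit 30 min at room temperature before cAMP-d2 and anti-cAMP cryptate are added; signal is read after a further hour.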

[11] = qHTS assay to identify small molecule antagonists of the retinoic acid receptor (RAR) signaling pathway (AID 1159552; further: nearly all actives have a fitted effect of over 50% in size; further: potency means the concentration at half of the fitted maximal effect)
Summary of the method: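 Luminescent RARE reporter read-out in C3RL4 cells: 6 hr co-treatment at 37 C of test compounds with retinol at 1 uM final. Cells plated overnight beforehand; luciferase reagent incubated 30 min at room temperature before reading.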

[12] = qHTS assay to identify small molecule agonists of the retinoic acid receptor (RAR) signaling pathway (AID 1159553); further: potency means the concentration at half of the fitted maximal effect
Summary of the method: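 Compounds dissolved in DMSO were pinned onto C3RL4 cells seeded the previous day, and plates were held 6 hr at 37 C. RARE-driven luciferase output was then read by luminescence.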

[13] = qHTS assay to identify small molecule agonists of the estrogen related receptor (ERR) signaling pathway (AID 1224820)
Summary of the method: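 After 6 h plating (2,000 cells/well) and 18 h compound treatment at 37 C, ERR cells were lysed with One-Glo and luminescence read after 30 min at room temperature.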

[14] = tested on: estrogen-related receptor alpha (ERRalpha) with PGC-1alpha coactivator, human; experiment: qHTS assay to identify small molecule antagonists of the estrogen related receptor signaling pathway with the pleiotropic PPARgamma coactivator (PGC) (AID 1224821; calls by dose curve;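 further: series mostly up to about 46 µM; lower luminescence signal means antagonism of PGC/ERR signalling; nearly all actives have a fitted effect of over 50% in size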)
Summary of the method: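 Luminescence from One-Glo luciferase reagent (30 min, room temperature) measured after 18 h compound treatment at 37 °C. Cells carry the PGC/ERR reporter and were seeded 6 h prior to dosing.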

[15] = qHTS assay to identify small molecule antagonists of the estrogen related receptor signaling pathway with the pleiotropic PPARgamma coactivator (PGC) cell viability counter screen (AID 1224822; further: potency means the concentration at half of the fitted maximal effect)
Summary of the method: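 Viable cell signal (CellTiter-Fluor, 30 min, 37 C/5% CO2) was measured in PGC/ERR cells after a 17.5 h compound incubation.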

[16] = qHTS assay to identify small molecule agonists of the estrogen related receptor signaling pathway with the pleiotropic PPARgamma coactivator (PGC) (AID 1224823)
Summary of the method: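 Luminescence from One-Glo reagent (30 min, room temperature) was read after 18 h compound treatment at 37 C of PGC/ERR cells plated 6 h beforehand; compounds delivered in DMSO by pin tool.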

[17] = qHTS assay to identify small molecule antagonists of the estrogen related receptor signaling pathway with the pleiotropic PPARgamma coactivator (PGC) from Tox21 10K library (AID 1224841; call rule not given here; further: actives are mostly falling curves and most rising ones were filed inactive; nearly all actives have a fitted effect of over 50% in size; further: potency means the concentration at half of the fitted maximal effect)
Summary of the method: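 In the PGC/ERR line, DMSO solutions of test chemicals are pin-delivered to 2,000 cells/well six hours after dispensing. Following eighteen hours' incubation, One-Glo reagent is added and luminescence recorded.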

[18] = qHTS assay to identify small molecule agonists of the estrogen related receptor signaling pathway with the pleiotropic PPARgamma coactivator (PGC) from Tox21 10K library (AID 1224842); further: nearly all actives have a fitted effect of over 15% in size; further: potency means the concentration at half of the fitted maximal effect
Summary of the method: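 PGC/ERR reporter cells (NTP line) were seeded 2,000 per well, rested 6 h at 37 C/5% CO2, then pin-dosed with compounds in DMSO for 18 h at 37 C; luciferase read by One-Glo luminescence after 30 min at room temperature.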

Measured: Potency

Clc1ccccc1CN1CCc2sccc2C1
inactive: [1] | [2] | [3] | [4] | [5] | [6]

CCCCN(CCCC)CCC(O)c1cc2c(Cl)cc(Cl)cc2c2cc(C(F)(F)F)ccc12 (configuration not stated)
inactive: [1] | [7] | [3] | [4] | [8] | [9] | [10]
active: [6] 21.3 µM

CC1=C(/C=C/C(C)=C/C=C/C(C)=C/C(=O)Nc2ccc(O)cc2)C(C)(C)CCC1
inactive: [13] | [14] | [16] | [7] | [9] | [18]
active: [12] 4.98 µM and 2.66 µM | [15] 13.9 µM | [2] 28 µM and 23.7 µM | [3] 23.7 µM | [4] 29.8 µM | [5] 28 µM and 13.3 µM | [17] 6.27 µM | [10] 22.2 µM and 11.9 µM | [6] 22.4 µM and 19 µM
inactive and 29.8 µM (active): [11]

C1CC(COCC2CO2)CCC1COCC1CO1 (configuration not stated)
inactive: [1] | [2] | [7] | [4] | [8] | [9] | [5] | [10]

CCCCOc1ccc(C(=O)CCN2CCCCC2)cc1
inactive: [1] | [2] | [8] | [5] | [10] | [6]

C=CCCCCCCC=C
inactive: [1] | [2] | [3] | [4] | [5]

O=C(O)CCn1c2c(c3ccccc31)C[C@H](NS(=O)(=O)c1ccc(F)cc1)CC2
inactive: [1] | [2] | [7] | [3] | [5] | [6]

CC(=O)Oc1ccc(C2(c3ccc(OC(C)=O)cc3)Oc3ccccc3NC2=O)cc1
active: [8] 16.8 µM
inactive: [1] | [7] | [3] | [9] | [5] | [10] | [6]

C=CC(=O)OCCOCC(CC)(COCCOC(=O)C=C)COCCOC(=O)C=C
active: [11] 31.9 µM | [12] 7.14 µM | [2] 16 µM | [4] 31.9 µM | [5] 16 µM | [17] 40.2 µM
inactive: [7] | [9] | [18] | [10]

c1ccc(Nc2cccc3ccccc23)cc1
active: [7] 40.5 µM and 35.6 µM | [9] 61.9 µM and 61.1 µM
15.6 µM (active) and inactive: [18]
not listed: [1] | [10] | [13] | [14] | [15] | [16]
inactive: all other assays above

NCCCC(O)(P(=O)(O)O)P(=O)(O)O
inactive: [1] | [2] | [3] | [8] | [9] | [5] | [10] | [6]

COc1ccc2sc(C(=O)Nc3nnn[nH]3)c(OC(C)C)c2c1
inactive: [1] | [7] | [18] | [10]
active: [8] 27.2 µM | [17] 24.2 µM | [6] 24.5 µM

CCCCCCCC(OC)OC
inactive: [1] | [2] | [7] | [4] | [8] | [9] | [5] | [10] | [6]

CN1[C@@H]2CC[C@@H]1CC(OC(=O)C(CO)c1ccccc1)C2 (some centres not stated)
inactive: [1] | [2] | [3] | [4] | [5] | [6]

CN(C)CCOC(c1ccccc1)c1ccccc1 (tested in a mixture with another compound)
inactive: [1] | [2] | [7] | [5]

CC(=O)Oc1ccc(C2(c3ccc(OC(C)=O)cc3)C(=O)Nc3ccccc32)cc1
inactive: [1] | [2] | [7] | [3] | [5] | [17] | [10]
active: [8] 0.168 µM | [6] 0.0425 µM

CCCN(CCc1cccs1)[C@H]1CCc2c(O)cccc2C1
active: [10] 29.8 µM
inactive: [1] | [7] | [3] | [4] | [9] | [5] | [17] | [6]
